Compounds with a hit are over-represented: about 31% of the library has one in this group of screens.
CYP2C19 inh = inhibitors of human CYP2C19; P33261; CYP2C19 Supersomes, luciferin-H EGE luminescence, 30 min; inhibition, % at 5 µM; 96,000 tested, 21% active; AID 778;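 active = CYP2C19 inhibition above a set limit at 5 µM in the primary screen, cut at about 50% in these data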;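 note: plate controls were negative control wells for no effect and 2.5 mM tranylcypromine positive control for full effect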
Target sequence (P33261 whole entry, looked up): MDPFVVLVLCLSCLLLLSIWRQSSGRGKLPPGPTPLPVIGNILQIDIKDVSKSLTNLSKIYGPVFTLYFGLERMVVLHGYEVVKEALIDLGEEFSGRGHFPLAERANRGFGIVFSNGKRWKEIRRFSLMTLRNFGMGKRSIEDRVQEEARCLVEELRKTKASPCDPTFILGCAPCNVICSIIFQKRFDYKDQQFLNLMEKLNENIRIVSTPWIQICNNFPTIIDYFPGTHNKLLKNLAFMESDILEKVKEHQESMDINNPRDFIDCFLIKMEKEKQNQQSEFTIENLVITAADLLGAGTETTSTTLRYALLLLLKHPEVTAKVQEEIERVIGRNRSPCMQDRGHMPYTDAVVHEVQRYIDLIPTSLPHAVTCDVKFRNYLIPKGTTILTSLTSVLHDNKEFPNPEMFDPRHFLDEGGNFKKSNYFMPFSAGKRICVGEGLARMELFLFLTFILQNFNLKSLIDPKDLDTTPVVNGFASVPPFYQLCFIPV
CYP2C9 act = CYP2C9 (human) activation; P11712; recombinant CYP2C9, luciferin-H conversion, luminescence; active compounds read high; factor 1 = untreated enzyme, 0 = blocked; activation factor at 5 µM; 96,000 tested, 1.4% active; AID 1024;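 active = activation factor of 2 or more for CYP2C9 at a 5 µM dose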;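 note: 0 = sulfaphenazole-blocked wells and 1 = vehicle-only wells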
CYP2C19 act = activators of human cytochrome P450 2C19; activation factor at 5 µM; recombinant CYP2C19, luciferin-H EGE luminescence; active compounds read high; 0 = fully inhibited enzyme, 1 = untreated enzyme; AID 1025; 96,000 tested, under 10 active; P33261;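 active = activation factor of at least 2 at 5 µM in the primary screen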;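 note: 0 = wells with 2.5 mM tranylcypromine and 1 = vehicle-only wells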
CYP2C9 inhib = inhibitors of human CYP2C9; inhibition, % at 5 µM; 96,000 tested, 20% active; CYP2C9 Supersomes, luciferin-H conversion, luminescence; AID 777;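 active = blocking of liver enzyme CYP2C9 beyond about 50% at 5 µM, limit read from the data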
The depositor's hits bear a star.

SMILES | CYP2C19 inh | CYP2C9 act | CYP2C19 act | CYP2C9 inhib
CCOC(=O)c1c(C)[nH]c(C)c1C(=O)CN1C(=O)NC(CC(C)C)C1=O (stereo not given) | 59* | 0.9 | 0.4 | 14
Cc1ccc(C(=O)Nc2cccc(N(C)S(C)(=O)=O)c2)cc1S(=O)(=O)Nc1ccccc1 | 46 | 0.3 | 0.5 | 72*
CCCC(=O)NC(Nc1cc(C(F)(F)F)ccc1Cl)C(Cl)(Cl)Cl (stereo not given) | 14 | 0.8 | 0.9 | 20
CCOC(=O)c1c(C)n(C)c2ccc(OCC(O)Cn3c(C)nc4ccccc43)cc12 (stereo not given) | 47 | 0.3 | 0.5 | 70*
O=C1c2ccccc2NC(c2ccccc2)N1c1ccc(O)cc1 (stereo not given) | 21 | 0.6 | 0.8 | 45
O=C(NCCc1ccc2c(c1)OCO2)C1CCN(S(=O)(=O)c2ccc(Cl)cc2)CC1 | 0 | 1 | 1 | 3
O=C(Cn1cc2c(n1)CCCC2)Nc1ccccc1Br | 90* | 0.3 | 0.1 | 67*
CCOc1ccc(-n2c(SCc3nc(-c4ccc(C)cc4)no3)nnc2-c2ccncc2)cc1 | 80* | 0.2 | 0.2 | 80*
O=S(=O)(c1ccc2c(c1)nc(COc1ccc(Cl)cc1)n2CC1CCCO1)N1CCOCC1 (stereo not given) | 8 | 0.7 | 0.9 | 34
Cc1cc(C)cc(OCC(=O)Nc2cccc(-c3nc4ncccc4o3)c2)c1 | 19 | 0.8 | 0.8 | 24
CC(C)OC(=O)CSc1nnc(SCc2cccc3ccccc23)s1 | 71* | 0.8 | 0.3 | 18
COc1ccc(C2C(C#N)=C(SC)NC3=C2C(=O)CC(C)(C)C3)cc1 (stereo not given) | 50 | 0.3 | 0.5 | 73*
CCOC(=O)Cn1cnc([N+](=O)[O-])n1 | -14 | 1.2 | 1.1 | -25
CCOC(=O)C1CCCN(c2c(Nc3cc(C)cc(C)c3)c(=O)c2=O)C1 (stereo not given) | 40 | 0.7 | 0.6 | 31
O=S(=O)(NCc1cccs1)c1cccc(S(=O)(=O)N2CCCCC2)c1 | 52* | 0.8 | 0.5 | 21
COC(=O)C(NC(=O)c1ccccc1Cl)(Nc1ncc(S(=O)(=O)c2ccc([N+](=O)[O-])cc2)s1)C(F)(F)F (stereo not given) | 3 | 0.1 | 1 | 87*
S=C(Nc1ccc2c(c1)OCO2)NC1CCN(Cc2ccccc2)CC1 | 18 | 0.9 | 0.8 | 5
CCn1c(SCC(=O)Nc2nccs2)nnc1-c1ccc(S(=O)(=O)N2CCCCC2)cc1 | 18 | 0.5 | 0.8 | 46
O=C(Nc1ccc(N2CCOCC2)nc1)c1ccc(F)cc1 | -13 | 1.3 | 1.1 | -30
COc1cc(C2C(C#N)=C(N)Oc3cc(O)ccc32)cc2c1OCO2 (stereo not given) | 93* | 0.1 | 0.1 | 91*
CN1CCN(NC(=O)c2cc([N+](=O)[O-])cc([N+](=O)[O-])c2)CC1 | -5 | 1 | 1 | 2
COc1ccc(C(=O)c2nc3c(n2O)CCCC3)cc1OC | 12 | 0.7 | 0.9 | 30
CCOc1ccc(NS(=O)(=O)CC23CCC(CC2=O)C3(C)C)cc1 (stereo not given) | 16 | 1.2 | 0.8 | -20
Cc1cccc2sc(NC(=O)CN(C)S(=O)(=O)c3cccs3)nc12 | 94* | 0.4 | 0.1 | 59*
O=C(N=C1SCC(=O)N1c1ccccc1)c1ccco1 | 51* | 0.8 | 0.5 | 16
SMILES | CYP2C19 inh | CYP2C9 act | CYP2C19 act | CYP2C9 inhib
Cc1ccccc1OCC(=O)N(Cc1cccs1)C1CCS(=O)(=O)C1 (stereo not given) | 33 | 0.9 | 0.7 | 7
N#C/C(=C\c1ccccc1)c1nc2ncccc2[nH]1 | 16 | 0.3 | 0.8 | 66*
CC(=O)c1ccccc1NC(=O)CSc1nnc2ccccn12 | 3 | 1.1 | 1 | -6
CCOC(=O)Cn1c(=O)oc2cc(S(=O)(=O)NC3CCCc4ccccc43)ccc21 (stereo not given) | 24 | 0.8 | 0.8 | 19
CC(C)(C)c1ccc(C(=O)N/C(=C\c2cccs2)C(=O)NCc2ccco2)cc1 | 7 | 0.4 | 0.9 | 56*
CSc1nnc(NC(=O)c2cc3ccccc3oc2=O)s1 | 2 | 0.9 | 1 | 5
COc1ccc(C(=O)c2ccc(CC#N)s2)cc1 | 56* | 0.9 | 0.4 | 6
C=CCSc1nc(NC)c2sccc2n1 | 22 | 2.5* | 0.8 | -148

From PubChem
